# BAZ2B inh: inhibitors of human BAZ2B bromodomain. Q9UIF8. AlphaScreen BAZ2B-H3K14Ac peptide displacement. Potency, µM (top dose mostly 114 µM), for the others: top-dose activity change, negative = inhibition, usual class: inhibitors. 360,000 tested, 4.4% active; also: % is scaled to controls: 0 for no effect and ±100 for the full control effect; nearly all actives have a fitted effect of over 60% in size
#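 Protein-peptide AlphaScreen: BAZ2B 50 nM, b-H3K14Ac 50 nM, 1x PBS pH 7.4 + 0.01% Tween-20. Preincubation 30 min RT; cpd 30 min RT (top 110 uM); beads 20 min RT, light-protected.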
# G9a block: G9a (human) methyltransferase inhibition. Q96KQ7. Potency, µM (doses to about 102 µM), for the others: top-dose activity, negative = inhibition, most hits filed as inhibitors. 350,000 tested, 8.8% active. G9a H3K9 monomethylation, AlphaScreen, 2 h; also: % is scaled to controls: 0 for no effect and ±100 for the full control effect; nearly all actives have a fitted effect of over 75% in size
# Target sequence (Q96KQ7 913-1193 limits assumed): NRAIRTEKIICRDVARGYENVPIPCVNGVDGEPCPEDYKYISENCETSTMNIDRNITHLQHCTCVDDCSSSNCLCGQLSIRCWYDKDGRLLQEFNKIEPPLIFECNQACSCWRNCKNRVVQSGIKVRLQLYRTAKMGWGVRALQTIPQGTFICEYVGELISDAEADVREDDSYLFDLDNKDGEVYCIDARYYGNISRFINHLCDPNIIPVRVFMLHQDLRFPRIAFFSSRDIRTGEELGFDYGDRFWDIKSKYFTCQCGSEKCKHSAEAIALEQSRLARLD
#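 Using a bead-based AlphaScreen, monomethylated H3K9 product from 2 h room-temperature reactions (G9a 20 nM, peptide 500 nM, SAM 20 uM) was detected with 0.5 ug/mL rabbit anti-H3K9me1 antibody.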
# HP1b binding inh: HP1-beta chromodomain-methylated histone interaction inhibition | P83916 | AlphaScreen HP1-beta / biotin-H3K9me3 peptide binding | Potency, µM (highest dose often 114 µM), inactives show at the top dose activity change, negative = inhibition, most hits filed as inhibitors | 390,000 tested, 0.56% active; also: nearly all actives have a fitted effect of over 70% in size
# Target sequence (P83916 whole entry, looked up): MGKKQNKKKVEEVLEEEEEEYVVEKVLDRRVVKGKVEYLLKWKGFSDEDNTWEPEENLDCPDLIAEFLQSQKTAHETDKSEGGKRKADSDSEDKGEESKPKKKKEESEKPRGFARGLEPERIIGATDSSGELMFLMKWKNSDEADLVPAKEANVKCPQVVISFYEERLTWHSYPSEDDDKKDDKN
#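 AlphaScreen: HP1-beta (50 nM) preformed 30 min with biotin-H3(1-18)K9me3 peptide (50 nM) in PBS pH 7.4, 0.01% Tween-20. Compound added for 30 min at RT, then streptavidin donor/nickel chelate acceptor beads (10 ug/mL) for 30 min.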
# JMJD2A Tudor inh: inhibitors of human JMJD2A Tudor domain; AlphaScreen JMJD2A-Tudor / H3K4me3 peptide binding; Potency, µM (series often up to 114 µM), without a hit: at the highest dose activity change, negative = inhibition, hits mostly inhibitors; 390,000 tested, 4.4% active; AID 504339; also: % is scaled to controls: 0 for no effect and ±100 for the full control effect; nearly all actives have a fitted effect of over 50% in size
# Sfp PPTase inh: blocks B. subtilis Sfp PPTase activity | Q9F4F7 | Potency, µM, for inactives: largest response in the series, negative = inhibition, most hits filed as inhibitors | 310,000 tested, 3.5% active | Biochemical Sfp PPTase activity, qHTS;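 also: the enzyme is Sfp with the accession as filed and its product quenches rhodamine fluorescence; 0% = enzyme reaction without inhibitor and -100% = no enzyme wells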
#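 After 15 min at room temperature with compound, 15 nM Sfp received 5 uM rhodamine-CoA plus 12.5 uM BHQ-2-ybbR (50 mM Hepes pH 7.6, 10 mM MgCl2). Rate came from the fluorescence difference over 30 min, ex 525/em 598 nm.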
# * hit, by the source's call; ? = inconclusive; / = no result shown; [ ] = another dose, or the depositor's remark. Compounds with a hit are over-represented: about 12% of the library has one in this group of screens. Calls follow the shape of the dose curve; as a rule, active = well fitted curve in the direction sought with a large enough effect; inconclusive = small, poorly fitted or top-dose-only effect, or another doubt; inactive = no such curve, though single readings can be large; an effect the other way counts as inactive or inconclusive. Potency is read from the fitted curve at half-maximal effect.
SMILES,BAZ2B inh,G9a block,HP1b binding inh,JMJD2A Tudor inh,Sfp PPTase inh
COc1cccc(OC)c1OCCNCCO,2%,5%[59 µM],45%,-3%,2%
N#Cc1c(NC(NC(=O)c2ccco2)C(=O)c2ccccc2)sc2c1CCCC2 (centres undefined),-37%,5µM*,-26%,50µM*,20µM*
CN(c1ccc(O)cc1)c1nc(-c2cccs2)cs1,-23%,-9%,?,?,-2%
CCOC(=O)c1cccc(NC(=O)CCc2nnc3ccc(N4CCCCC4)nn23)c1,0%,/,41%,-3%,3%
O=C(COC(=O)c1ccc(Br)o1)Nc1ncc(Cl)cc1Cl,50µM*,?,11%,?,-6%
O=C(CSc1nc2ccccc2s1)NC(=O)NCc1ccco1,?,45µM*,-1%,?,-29%
COc1ccc(NC(=O)CSc2ccc3c4c(cccc24)C(=O)c2ccccc2-3)cc1,2%,-6%,12%,-11%,40µM*
Cc1ccc(-n2nnnc2-c2cnoc2-c2cccc(F)c2)cc1,28%,-1%[59 µM],22%,16µM*,12%
CCCCCc1cc(=O)oc2c(C(CCN(CC)CC)c3cc(OC)c(OC)c(OC)c3)c(OC)cc(OC)c12 (centres undefined),-31%,10%[59 µM],12%,?,?
Cc1ccc(-c2c[n+](Cc3ccc(Cl)cc3)c3n2CCC3)cc1,-26%,-23%,-3%,-10%,19%
CCN(CC)CCCNc1cc(C(F)(F)F)c(C#N)c2nc3ccccc3n12,9%,?,44%,9%,?
Cc1noc(/C=C/N(C)C)c1S(=O)(=O)N1CCN(c2ccccc2)CC1,?,?,-1%,?,7%
Cc1csc(Nc2ccc(Cl)cc2)n1,?,45µM*,4%,-16%,12%
Cc1cccc(C)c1NC(=S)/C(=C(\[O-])c1cccs1)[n+]1ccccc1,0%,7.9µM*,37%,-31%,?
CN(CC(=O)N1CC=C(c2ccccc2)CC1)S(=O)(=O)c1ccc2c(c1)c(=O)n(C)c(=O)n2C,11%,45µM*,43%,-17%,-14%
Oc1ccc(/C=N/N=C(c2ccccc2)c2ccccc2)c(O)c1O,25µM*,1.4µM*,45µM*,56µM*,2.8µM*
O=c1[nH]cnc2cc(Cl)ccc12,1%,50µM*,57%,8%[11.4 µM],11%
COC(=O)c1ccc(NC(=O)COC(=O)C2CCC2)cc1,-4%,0%,34%,-4%,/
CCOC(=O)c1cc(-c2c(Cl)cccc2Cl)no1,24%,216%,96%,58%,-3%
CN(/N=C\c1ccc(O)c(O)c1)c1nc(-c2ccccc2)cc(-c2ccccc2)n1,40µM*,40µM*,?,?,?
C/C=C\C=C/C(=O)Nc1cccc(C2=NOC3(C2)C[C@@H](C(N)=O)N(C(=O)CCCCC)C3)c1 (some centres undefined),-4%,5%[12.7 µM],?,79µM*,25µM*
O=S(=O)(c1cccc2nsnc12)N1CCN(C/C=C\c2ccccc2)CC1,?,50µM*,-19%,?,1%
CCOC(=O)N1CCN(C(=S)NC(=O)c2ccc(Br)cc2)CC1,-18%,50µM*,13%,-21%,8%
COc1ccc(CCNc2oc(COc3ccccc3F)nc2C#N)cc1,?,35µM*,-26%,-30%,2%
O=C1Nc2ccc(Br)cc2/C1=N\N=C\C1=C(N2CCOCC2)C(=C/c2ccccc2)/CC1,/,/,5µM*,3.2µM*,/
SMILES,BAZ2B inh,G9a block,HP1b binding inh,JMJD2A Tudor inh,Sfp PPTase inh
CCCCCCOC(=O)Sc1nc2ccccc2o1,87%,?,24%,18%,45µM*
Cc1cc(C)n(Cc2ccccc2Cl)n1,6%,3%[59 µM],75%,-6%,7%
O=C(NC1CCCCCC1)C1CCN(S(=O)(=O)c2c(Cl)cccc2Cl)CC1,-10%,-2%[2.33 µM],47%,-6%,/
Cc1cc2c(c(=O)o1)C1O[C@](c3ccsc3)(Cc3ccccc31)O2,?,?,/,/,1%
CCC(Sc1nc(-c2ccccc2)c(-c2ccccc2)[nH]1)C(=O)O (centres undefined),-21%,50µM*,8%,-27%,15%
COc1cccc(-n2cc3c(=O)n(C)c(=O)n(C)c3c2)c1,?,35µM*,27%,-6%,-15%
Cc1c(C(=O)O)[nH]c2ccc([N+](=O)[O-])cc12,79µM*,?,?,79µM*,4%
O=C1NC(=S)SC1=Cc1cc(Br)ccc1O,/,/,?,20µM*,/
